# ERAP1 HTS inh: inhibitors of human ERAP1 aminopeptidase; Q9NZ08; recombinant ERAP1, Leu-AMC fluorescence, 60 min; inhibition, % at 10.7 µM; actives 0.15% (n = 340,000); AID 652197;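 active = mean replicate inhibition of at least 30%, or all replicates individually reaching that 30% level; inactive = mean below 30% and not every replicate reaching it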;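 also: 0% = neutral control wells and 100% = L-leucinethiol positive control wells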
# CASP6 VEID inh: caspase-6 (human) enzyme inhibition | P55212 | purified caspase-6, Z-VEID-R110 cleavage fluorescence | inhibition, % at 12.5 µM | actives 0.53% (n = 350,000);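 active = mean inhibition across replicates at least about 35%, with every replicate also reaching that limit, limit read from the data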;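 also: 0% = median of neutral control wells and 100% = no fluorescence left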
# Target sequence (P55212 24-179 limits assumed): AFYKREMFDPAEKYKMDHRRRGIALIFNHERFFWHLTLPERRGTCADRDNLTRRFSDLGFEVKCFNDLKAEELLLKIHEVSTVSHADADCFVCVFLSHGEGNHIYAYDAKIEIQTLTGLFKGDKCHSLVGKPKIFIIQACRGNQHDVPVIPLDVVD
# Target sequence (P55212 194-293 limits assumed): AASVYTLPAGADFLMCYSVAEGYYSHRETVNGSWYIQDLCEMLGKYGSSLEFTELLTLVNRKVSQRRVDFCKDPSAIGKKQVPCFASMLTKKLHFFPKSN
# GSIS activator: GLuc luminescence reporter in INS-1E cells, primary screen for activators of glucose-dependent secretion of insulin; INS-1E GLuc reporter insulin secretion, 2-3 h; activation, % at 16.6 µM; actives 0.61% (n = 370,000); AID 743287;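 active = lowest replicate activation of at least 40%, so every replicate reaches that level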;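 also: 0% = median of neutral control wells and 100% = median of IBMX positive control wells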
# SIRT5 inh: inhibitors of human sirtuin-5 desuccinylase | Q9NXA8 | Purified SirT5, succinyl-peptide AMC, trypsin-coupled fluorescence | inhibition, % at 15 µM | actives 1.1% (n = 330,000) | AID 652115; in the data active = inhibition above about 15%
# FGF22 binding: FGF22 (human) thermal shift binding; actives 1.5% (n = 340,000); Q9HCT0; recombinant FGF22 thermal shift, SYPRO orange fluorescence; percent of sucrose octasulfate shift, DMSO zero; activity (Tm shift, normalised), % at 9.99 µM;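 active = mean Tm shift, scaled 0 neutral to 100 positive control, at about 1.3% or above, every replicate too, limit read from the data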
# Target sequence (Q9HCT0 whole entry, looked up): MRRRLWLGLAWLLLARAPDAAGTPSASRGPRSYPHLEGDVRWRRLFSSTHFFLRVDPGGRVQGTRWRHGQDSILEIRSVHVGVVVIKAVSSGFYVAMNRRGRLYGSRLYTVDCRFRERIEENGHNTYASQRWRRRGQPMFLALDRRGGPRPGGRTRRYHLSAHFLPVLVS
# * hit, by the source's call; x = no result given; ! = a repeat was not active. Only some compounds are listed: those with a hit (about 3.3% of all), similar ones and a draw of the others.
SMILES,ERAP1 HTS inh,CASP6 VEID inh,GSIS activator,SIRT5 inh,FGF22 binding
CCNC(=O)Nc1ccc2c(c1)C(=O)N(C)[C@H]1CC[C@@H](CC(=O)NCc3cccc(F)c3)O[C@@H]1CO2,x,x,12,x,0
O=C(Nc1cc(F)ccc1F)N[C@@H]1C=C[C@H](CC(=O)N2CCc3ccccc3C2)O[C@@H]1CO,0,2,-10,0,0
O=C(O)c1ccccc1NS(=O)(=O)c1ccc(NN=Cc2cccc(Cl)c2)c([N+](=O)[O-])c1,-6,62*,-8,2,0
Cc1noc(C)c1NC(=O)Nc1ccc2c(c1)C(=O)N([C@@H](C)CO)C[C@@H](C)[C@@H](CN(C)C(=O)Nc1cccc3ccccc13)OCCCC[C@@H](C)O2,x,x,-13,x,0
COc1ccc(S(=O)(=O)Nc2cccc3c2O[C@@H](CN(C)C(=O)Nc2ccccc2)[C@H](C)CN([C@H](C)CO)C3=O)cc1,-1,-2,8,2,0
C[C@H]1c2cccc(O)c2C(O)=C2C(=O)C3(O)C(O)=C(C(N)=O)C(=O)[C@@H](N(C)C)[C@@H]3[C@@H](O)[C@@H]21 (stereo partly specified),4,24,x,-2,0
CC(=O)Nc1ccc(S(=O)(=O)Nc2nc3ccccc3nc2Nc2ccc(C(=O)O)c(O)c2)cc1,12,73*,36,47*,x
COc1ccc2nc3ccccc3nc2c1NC(=O)c1ccc(Cl)cc1,x,x,70*,x,x
COc1ccc(NC(=O)CN(c2ccc(Cl)cc2)S(C)(=O)=O)cc1OC,-1,1,x,25*,0
COc1ccccc1N1CCN(C(=O)CCN2C(=O)c3cccc4cccc(c34)C2=O)CC1,0,4,6,4,45*
CN(c1ccc(OCC(=O)Nc2ccc(S(N)(=O)=O)cc2)cc1)S(=O)(=O)c1ccc(F)cc1,-1,5,-2,-1,0
O=C(NC(=S)Nc1ccc(S(=O)(=O)Nc2ccccc2)cc1)C1CC1,-2,0,2,1,43*
C[C@@H]1CN([C@H](C)CO)S(=O)(=O)c2ccc(C#Cc3ccccc3)cc2O[C@H]1CN(C)C(=O)C1CC1,5,0,17,16*,-1
COc1ccc(-c2ccc3c(c2)[C@@H]2[C@@H](CCN2S(=O)(=O)c2ccc(F)cc2)[C@H](CO)N3C)cc1,3,1,-13,16*,0
O=C(O)c1cccc(N2C(=O)c3cccc(Oc4ccc(Cl)cc4)c3C2=O)c1,1,0,2,0,43*
O=C(C[C@H]1C[C@H]2c3cc(NC(=O)CC4CC4)ccc3O[C@H]2[C@@H](CO)O1)NCc1ccc(-c2ccccc2)cc1,10,-1,-2,x,0
CCC(=O)N(C)C[C@H]1Oc2ncc(C#CC(C)(C)O)cc2C(=O)N([C@H](C)CO)C[C@@H]1C,2,1,12,-2,0
Cc1cc(C)n(C(=O)c2cccc([N+](=O)[O-])c2C)n1,0,1,x,34*,0
CC(C)NC(=O)Nc1ccc2c(c1)C(=O)N(C)[C@H]1CC[C@@H](CC(=O)NC3CCCCC3)O[C@@H]1CO2,x,x,-3,x,0
COc1ccc(CN(C)C[C@@H]2Oc3ccc(NS(=O)(=O)c4c(C)noc4C)cc3CC(=O)N([C@@H](C)CO)C[C@@H]2C)cc1,-10,-1,7,24*,1
C[C@H]1CN([C@@H](C)CO)C(=O)c2cc(NC(=O)Nc3ccc(C(F)(F)F)cc3)ccc2O[C@@H]1CN(C)S(=O)(=O)c1cn(C)cn1,-2,-1,-3,8,x
CCNc1nc(-c2cc(C)n(Cc3ccco3)c2C)cs1,4,51*,10,-4,0
Cc1ccc2cc(CN(CC3CCCO3)C(=S)NCc3ccco3)c(=O)[nH]c2c1 (stereo unspecified),0,5,6,-3,0
CCN1C(=O)[C@H]2[C@@H](c3ccc(-c4ccc(OC)cc4)c(OC)c3)N[C@@](Cc3ccccc3)(C(=O)OC)[C@H]2C1=O,-2,-1,9,-4,0
C[C@H]1CN([C@@H](C)CO)C(=O)c2cc(C#CCN(C)C)cnc2O[C@H]1CN(C)Cc1ccncc1,3,-4,2,-1,0
SMILES,ERAP1 HTS inh,CASP6 VEID inh,GSIS activator,SIRT5 inh,FGF22 binding
C[C@@H]1CN([C@H](C)CO)C(=O)c2cc(NC(=O)CCCCCC(=O)Nc3ccccc3N)ccc2O[C@H]1CN(C)S(C)(=O)=O,2,2,10,-1,0
C[C@@H]1CN([C@H](C)CO)S(=O)(=O)c2ccc(C#CC3CCCC3)cc2O[C@H]1CN(C)Cc1cccnc1,0,-2,-7,17*,-1
O=C(C[C@H]1C[C@@H]2c3cc(NS(=O)(=O)c4ccc(F)cc4)ccc3O[C@@H]2[C@@H](CO)O1)NCc1ccc(Oc2ccccc2)cc1,0,0,-38,15*,0
O=C(C[C@H]1CC[C@@H]2[C@H](COC[C@@H](O)CN2C(=O)C2CCCC2)O1)NCc1ccncc1,-2,-1,-2,1,0
O=C(CCCc1ccccn1)c1ccc(-c2ccccc2)cc1,0,1,x,x,44*
COc1ccc(CN(C)C[C@@H]2OCCCC[C@@H](C)Oc3ccc(NC(=O)NC(C)C)cc3C(=O)N([C@@H](C)CO)C[C@@H]2C)cc1,-1,-2,-2,-1,0
C=CCNC(=O)COc1ccc(Oc2ccccc2)cc1,3,-2,-8,-2,0
C=CCNC(=O)COc1c(C)ccc(C)c1C,4,-3,11,23*,42
C[C@H](CO)N1C[C@H](C)[C@H](CN(C)Cc2ccncc2)Oc2ncc(C#CCN(C)C)cc2C1=O,2,-1,11,41*!,0
COc1ccc(Cc2nc3ccccc3n2CC(=O)N/N=C/c2ccccc2)cc1OC,3,1,-13,0,0
O=C(O)c1c2c(nc3ccc(S(=O)(=O)N4CCC(C(=O)NC5CCCCCC5)CC4)cc13)CCCC2,4,43*,x,5,x
COc1ccc(NC(=O)N(C)C[C@H]2Oc3cc(C#CCC(C)C)ccc3S(=O)(=O)N([C@H](C)CO)C[C@@H]2C)cc1,1,-1,-36,26*,0
COc1cccc(C(=O)Nc2cc(S(=O)(=O)N3CCCCC3)ccc2OC)c1,1,-3,-2,2,43*
OCCC1CN(Cc2nc3c(s2)CCCC3)CCN1CCc1ccccc1 (stereo unspecified),-6,2,-3,2,44*
Cc1ccc(S(=O)(=O)Nc2ccc3c(c2)CC(=O)N([C@@H](C)CO)C[C@@H](C)[C@H](CN(C)C(=O)Nc2ccccc2)O3)cc1,2,-2,-2,2,0
Cc1noc(C)c1NC(=O)Nc1ccc2c(c1)C(=O)N([C@H](C)CO)C[C@H](C)[C@@H](CN(C)C(=O)Nc1cccc3ccccc13)OCCCC[C@@H](C)O2,x,x,1,x,0
Cc1ccccc1/C=N/Nc1nc2ccccc2[nH]1,-4,-1,-10,x,0
C[C@@H]1CCCCO[C@H](CN(C)C(=O)NC2CCCCC2)[C@@H](C)CN([C@H](C)CO)C(=O)c2cc(NC(=O)Nc3ccc4c(c3)OCO4)ccc2O1,-1,1,-1,0,0
C[C@H]1CN([C@@H](C)CO)C(=O)Cc2cc(NC(=O)Cn3cnnn3)ccc2O[C@H]1CN(C)Cc1ccc(C(=O)Nc2ccccc2N)cc1,-1,0,6,6,0
O=C(O)C1Sc2[nH]c(=O)sc2C2c3ccc(O)cc3OC(=O)C12 (stereo unspecified),11,58*,-11,-9,1
O=C(CNC(=O)c1ccccc1)N/N=C/c1cc(Br)ccc1O,2,-7,-4,2,0
C/C(=N\NC(=O)c1cccc(S(=O)(=O)N2CCOCC2)c1)c1ccc(O)cc1,0,0,7,1,0
CC(C)CC#Cc1ccc2c(c1)O[C@@H](CN(C)CC1CCOCC1)[C@H](C)CN([C@H](C)CO)S2(=O)=O,-1,3,-1,17*,0

# Screens as filed in PubChem BioAssay.
